In ChEMBL document CHEMBL4513216, “Probing the Open Global Health Chemical Diversity Library for Multistage-Active Starting Points for Next-Generation Antimalarials” (ACS Infect Dis, 2020):
Screen size: about 68,000 compounds; about 2,700 (4%) showed an effect of 50% or more. The sample as a whole holds a higher share of strong results than the screen did.

These molecules were tested on Plasmodium berghei (assay: Screen against P. berghei liver stage (PbLuc), transformed with Luciferase, at 2uM). Conditions: tested at 2 uM.
Type: functional, HepG2
For COC(=O)N1CCCN(C(=O)c2cccc3cccnc23)CC1, the INHIBITION was 5.72%.
Work on COCc1nn(C(C)C)c2c1CCN(Cc1ccsc1)C2 yielded an INHIBITION of 23.43%.
With CC(=O)N1CC2(CCCN2Cc2ccc(Cl)cc2)Cc2ccccc21 (stereo not given) the INHIBITION was 6.9%.
In the case of O=C(CSc1ccc2c(c1)OCCO2)NS(=O)(=O)c1cccnc1, the INHIBITION is reported as 16.95%.
In the case of COc1cccc(C(=O)N2CCCC(CNS(C)(=O)=O)C2)c1 (stereo not given), the INHIBITION is reported as 2.74%.
Cc1cnn(CC2CCCN2C(=O)c2cccc(-n3ccc(C)n3)c2)c1 (stereo not given) gave an INHIBITION of 23.42%.
With COc1cccc2c1N(Cc1noc(C3CC3)n1)CCC2 the INHIBITION was -17.64%.
COCCS(=O)(=O)NC(C)c1cccc(C)c1C (stereo not given) showed an INHIBITION of 16.38%.
Cc1cnn(CC2CCCN2Cc2coc(-c3ccc(F)cc3)n2)c1 (stereo not given) gave an INHIBITION of 7.8%.
Work on CO[C@H]1CCN(C(=O)c2cc(C)on2)[C@H]1Cc1ccncc1 yielded an INHIBITION of -11.88%.
In the case of Cn1cc(CN2CCO[C@H]3CN(Cc4ccco4)C[C@H]32)cn1, the INHIBITION is reported as 10.53%.
CN1CCN(Cc2nnc(C3CCN(CC4CC4)CC3)n2C)CC1 showed an INHIBITION of -0.04%.
Work on CCc1sc(-c2nnc(CNCCn3cccn3)o2)cc1C yielded an INHIBITION of -19.27%.
Molecule Cn1nc2c(cc1=O)CN(Cc1coc(-c3ccc(F)cc3)n1)CC2 has an INHIBITION of -21.39%.
With O=C(O)CC(CC(=O)NCCc1cccs1)c1cccs1 (stereo not given) the INHIBITION was 17.25%.
Molecule O=C(CCn1cncn1)N1C[C@@H]2CC[C@H]1CN(Cc1cccnc1)C2 has an INHIBITION of 44.37%.
COc1ccccc1C(C)CC(=O)N1CCN(S(N)(=O)=O)CC1 (stereo not given) was tested, and the INHIBITION was 50.46%.
COc1cc(CN2CCC(COCc3ccccc3)CC2)cc(OC)c1 was tested, and the INHIBITION was 55.25%.
Cc1ncccc1-c1cc2cccnc2n1CCCNC(=O)C(C)(C)C showed an INHIBITION of 24.98%.
COc1ccccc1C(=O)N1Cc2cc(C)ccc2OCC1CN(C)C (stereo not given) gave an INHIBITION of -71.28%.
CNC(=O)[C@H]1C[C@H]2CN(Cc3cccc(C)c3)C[C@@H]1O2 was tested, and the INHIBITION was 14.09%.
Work on CC(C)Nc1cccc(CC2CCN(C)C2)n1 (stereo not given) yielded an INHIBITION of -5.42%.
For CCC(CC)c1cc(CNC(=O)N2CCOCC2CC)on1 (stereo not given), the INHIBITION was -8.83%.
In the case of Cc1nc(C2CCCN(C(=O)Cn3ccccc3=O)C2)sc1C (stereo not given), the INHIBITION is reported as 14.77%.
COCC(=O)N1CCC2(CCC(C(=O)N3CCCC3)O2)CC1 (stereo not given) gave an INHIBITION of 41.38%.
Molecule COc1ccc(C(C)NCCc2ccc(NC(C)=O)cc2)c(OC)c1 (stereo not given) has an INHIBITION of 26.99%.
Work on O=C(Cc1cnccn1)N1C[C@@H]2CC[C@H]1CN(Cc1cscn1)C2 yielded an INHIBITION of -41.49%.
Cc1nc(-c2ccccc2C)n(CC(=O)NC(C)C2CC2)n1 (stereo not given) gave an INHIBITION of 12.66%.
Work on CCc1ncc2c(n1)CN(C(C)C(=O)N1CCOCC1)CC2 (stereo not given) yielded an INHIBITION of 1.42%.
CN(C)C(=O)NC1COC2(CCN(Cc3ccc(N(C)C)cc3)CC2)C1 (stereo not given) showed an INHIBITION of 53.98%.
For CCOC(=O)N(C)C1CCN(Cc2cnc3ccccn23)CC1, the INHIBITION was 2.26%.
Molecule Cc1cc(C)nc(NCc2cc3n(n2)CCCN(C(=O)C2CCC2)C3)n1 has an INHIBITION of -4.53%.
CNS(=O)(=O)CCNC(=O)c1coc(COc2ccc(F)cc2)n1 gave an INHIBITION of -38.4%.
For CN(C)C(=O)Cc1ccc(-c2cccc3c2CCNC3)cc1, the INHIBITION was 2.11%.
In the case of CC(N)C(=O)N1CCC(Oc2cccc(C(F)(F)F)c2)CC1 (stereo not given), the INHIBITION is reported as 48.21%.
COc1cccc(OCC2CCCN(C(=O)CCc3cc(O)no3)C2)c1 (stereo not given) was tested, and the INHIBITION was -29.65%.
CCn1ncc(CN2CCc3c(nc(-c4cccnc4)[nH]c3=O)C2)c1C was tested, and the INHIBITION was 54.82%.
Work on CCn1cc(Cl)c(C(=O)Nc2ccc3c(c2)C(C)(C)C(=O)N3C)n1 yielded an INHIBITION of 14.61%.
O=C(NCc1ccccc1Cn1cncn1)N1CCCC1 gave an INHIBITION of -9.49%.
Cc1noc(C)c1-c1cncc(C2CCCN2Cc2cn(C)cn2)n1 (stereo not given) gave an INHIBITION of 50.32%.
CC(C)c1cc(C(=O)NC2CCN(CC(N)=O)CC2)nn1C(C)(C)C was tested, and the INHIBITION was 0.79%.
Cc1ncc(CNC(=O)N(C)C2CCN(c3ccccc3)C2=O)s1 (stereo not given) gave an INHIBITION of -16.12%.
Cc1cccc(C2(O)CCN(C(=O)c3ccccn3)CC2)c1C gave an INHIBITION of 14.59%.
For N#Cc1ccc(SCCC(=O)O)cc1, the INHIBITION was 1.8%.
Work on O[C@@H]1C[C@@H](c2nc(-c3ccc(F)cc3)no2)N(C2CCOCC2)C1 yielded an INHIBITION of 51.2%.
COCc1nnc(C(=O)N2CCC(N3CCCCC3)CC2)o1 was tested, and the INHIBITION was 57.89%.
With O=C(c1ccccc1)N1CCCC2(CCN2Cc2cccc(F)c2)C1 (stereo not given) the INHIBITION was 29.03%.
For CCc1ccc(CN2CCC3(CCCN(C(=O)N(C)C)C3)C2)o1 (stereo not given), the INHIBITION was 1.08%.
With Fc1cccc(CN2CCOC3(COCCN(CC4CC4)C3)C2)c1 (stereo not given) the INHIBITION was 3.11%.
CCCc1nc(C(C)(C)NC(=O)C2CC(=O)N(CC3CC3)C2)no1 (stereo not given) was tested, and the INHIBITION was 71.48%.
For Cc1nccn1C1CCCN(C(=O)c2ccc3cc[nH]c3c2)C1 (stereo not given), the INHIBITION was 74.35%.
With COC(=O)C(C)(C)NC(=O)C1CC(=O)N(CC(C)C)C1 (stereo not given) the INHIBITION was 49.16%.
Work on Cn1cc(C2CCCN2Cc2csc(Cc3ccccc3)n2)cn1 (stereo not given) yielded an INHIBITION of 3.48%.
With CC(C)CCN1C[C@@H]2C[C@H](C(=O)Nc3ccccc3)[C@H](C1)O2 the INHIBITION was 73.15%.
Cc1ncccc1CNc1ccc(OCCO)nc1 was tested, and the INHIBITION was 3.49%.
CCn1c(NCc2ccccc2)nc2c(C)nn(C)c2c1=O gave an INHIBITION of -1.65%.
CCS(=O)(=O)CCNC(=O)[C@@]12CNC[C@@H]1CN(C1CCCC1)C2 gave an INHIBITION of -13.8%.
Work on O=S(=O)(N1CCCC1)N1CC(c2ccnc(Nc3ccccn3)n2)C1 yielded an INHIBITION of 17.72%.
For O=C(NCCCOc1cccnc1)c1cn(CCc2ccccc2)nn1, the INHIBITION was 41.14%.
Molecule O=C(c1cccc(F)c1)N1CCC2(CC1)CC(N1CCOCC1)C2 has an INHIBITION of -21.77%.
CCN1C(=O)C(c2ccccc2)CC12CCN(Cc1cccnc1)CC2 (stereo not given) was tested, and the INHIBITION was 52.36%.
Molecule O=C(NCCN1CCOCC1)c1ccn(COc2ccc(F)cc2)n1 has an INHIBITION of -10.62%.
Work on Cc1cncc(C2CCCN(C(=O)c3cnco3)C2)n1 (stereo not given) yielded an INHIBITION of -10.44%.
COc1ccc(CN(C)c2ncc(S(N)(=O)=O)s2)c(OC)c1 was tested, and the INHIBITION was 67.36%.
Cc1nc(CN2C[C@@H]3COC[C@]3(COCC(=O)N(C)C)C2)cs1 was tested, and the INHIBITION was 23.09%.
Work on Cc1cc2cc(Nc3c(C#N)c(=O)n(C)c(=O)n3C)ccc2[nH]1 yielded an INHIBITION of 13.53%.
With O=C(CCc1ccc2c(c1)OCO2)N1CCCC(n2cccn2)C1 (stereo not given) the INHIBITION was -29.38%.
O=C1CCC2(CCCN(CCc3ccccc3)C2)N1Cc1cccnc1 (stereo not given) showed an INHIBITION of 42.18%.
CCc1nnc(CN(CC)C(=O)C2CC(=O)N(CC)C2)o1 (stereo not given) was tested, and the INHIBITION was 6.84%.
COC(=O)c1ncccc1N1CCCCC1 gave an INHIBITION of -18.04%.
Work on CCCS(=O)(=O)N1CCC2(CCCN(Cc3cccc(F)c3F)C2=O)C1 (stereo not given) yielded an INHIBITION of 50.59%.
Work on O=C(c1cccnc1N1CCCCC1)N1CCCC(n2ccnc2)C1 (stereo not given) yielded an INHIBITION of 3.33%.
For O=C(COC[C@@]12CCC[C@@H]1CN(C1CCCC1)C2)N1CCCC1, the INHIBITION was -9.14%.
Molecule CN1CCN(Cc2cn3c(n2)CN(C(=O)c2cccn2C)CC3)CC1 has an INHIBITION of -36.65%.
For CN(C)C(=O)CNC(=O)c1nc(C2CC2)n(-c2ccccc2Cl)n1, the INHIBITION was 65.76%.
In the case of CN(Cc1ccncc1)C1CC2(CCN(c3ncccn3)CC2)C1, the INHIBITION is reported as 36.48%.
CCC1c2ccsc2CCN1C(=O)NCc1ccccn1 (stereo not given) was tested, and the INHIBITION was -77.99%.
CCN1CC2(CC1=O)CN(C(=O)c1ccsc1)CCN(C(=O)N(C)C)C2 (stereo not given) showed an INHIBITION of 26.44%.
Cc1cc(N2CCCC2)c(C#N)c(C)n1 showed an INHIBITION of -27.68%.
Work on CCC1CN(CC(=O)NCCOC)CCO1 (stereo not given) yielded an INHIBITION of 36.09%.
COC(=O)CCC(=O)Nc1ccc(Br)c(C)n1 gave an INHIBITION of 11.88%.
With CS(=O)(=O)c1nccn1Cc1ccncc1 the INHIBITION was -52.32%.
COC(=O)[C@H](C)NC(=O)Cn1ccc2ccc(F)cc21 was tested, and the INHIBITION was 0.08%.
Work on CCc1nc(CN2CCCC(Cn3nc(C)nc3C)C2)no1 (stereo not given) yielded an INHIBITION of 70.27%.
COCCOc1ccc(NC(=O)N2CCOC(C(N)=O)C2)cc1F (stereo not given) showed an INHIBITION of 29.89%.
With O=C(CCc1cn[nH]c1)N1CCC(C2CCN(c3ncccn3)CC2)C1 (stereo not given) the INHIBITION was 45.48%.
For CC(C)(C)c1cnc(CN2CCC(CN3CCOCC3)CC2)o1, the INHIBITION was -10.87%.
In the case of CN(C)CCOCc1nnc2n1CCN(Cc1ccsc1)C2, the INHIBITION is reported as 20.2%.
With CC(C)C(=O)N1CCCC(Cc2ncccn2)C1 (stereo not given) the INHIBITION was -24.73%.
O=C(c1ccc(S(=O)(=O)N2CCNCC2)cc1)N1CCCC(O)C1 (stereo not given) showed an INHIBITION of 57.4%.
Work on CN1CC2(CCN(C(=O)c3[nH]cnc3-c3ccccc3)C2)OC1=O (stereo not given) yielded an INHIBITION of 14.96%.
Work on CC(C)NC(=O)[C@H]1C[C@H]2OCC[C@H]2N(Cc2ccc3ccccc3n2)C1 yielded an INHIBITION of 55.8%.
With CCN1CCN(C)C(=O)C12CCN(Cc1ccsc1)CC2 the INHIBITION was 39.18%.
Work on COc1ccc2c(c1)OCC(CNC(=O)c1ccncc1)C2 (stereo not given) yielded an INHIBITION of 31.38%.
In the case of CC(C)(C)NS(=O)(=O)c1cc(NC(=O)C2CC2)ccc1F, the INHIBITION is reported as 62.51%.
Cn1ccc(CN2CCC(CC(=O)NC3CCCC3)CC2)cc1=O showed an INHIBITION of -17.37%.
In the case of c1ccc([C@@H]2CN(Cc3ccncc3)C[C@H]2c2cc[nH]n2)cc1, the INHIBITION is reported as 48.22%.
Cc1nc(C2CCCN(C(=O)c3c[nH]c(C(C)C)n3)C2)no1 (stereo not given) showed an INHIBITION of 13.3%.
Work on CC(C)c1n[nH]c(C(=O)Nc2ccncc2)c1Br yielded an INHIBITION of 29.37%.
O=C(NC[C@]12COC[C@H]1CN(Cc1ccco1)C2)c1ccccc1 gave an INHIBITION of -36.34%.
Cc1ncn(-c2cc(N3CCN(S(C)(=O)=O)CC3)ncn2)c1C gave an INHIBITION of 43.28%.
Work on Cc1cccc(NC(=O)c2[nH]nc(C(C)C)c2Br)n1 yielded an INHIBITION of 80.46%.
Work on O=C(NCCCc1nc(=O)[nH][nH]1)Nc1ccc(Cl)cc1 yielded an INHIBITION of 23.64%.
c1cc2nccc(CC3CCCN(Cc4c[nH]cn4)CC3)c2cn1 (stereo not given) showed an INHIBITION of -0.83%.
With CN(C)CCOCC1CN(Cc2cccs2)Cc2ccnn2C1 (stereo not given) the INHIBITION was -85.93%.
